In all, about 140,000 compounds went through this assay and about 4,300 (3.1%) were called active. Roughly 21% stayed inconclusive and do not appear here.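 Rule for the calls: active = readout at or below -70, meaning at least 70% loss of cells showing the perinucleolar compartment, a nuclear body marking cancer cells; inconclusive = readout between -30 and a set limit; inactive = the rest.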 The full list was thinned out, with actives kept by preference.
Experiment: High Content Assay for Compounds that inhibit the Assembly of the Perinucleolar Compartment;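 note: plate controls were DMSO wells for no effect and camptothecin positive control wells for full effect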
Conditions: PC3M PTB-GFP, PNC prevalence imaging, 16 h; at 10 µM; active compounds read low
Outline: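 PC3M cells stably expressing PTB-GFP, 750–1000 cells/well, treated 16 h at 37 °C with compound (23 nl of library stock), in duplicate. After paraformaldehyde fixation and Hoechst stain, imaged at 20x; PNC prevalence scored by image analysis.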

Activity change (PNC), negative = inhibition, inactive:
CC1(C)C2CC=C(/C=N/NC(=O)c3ccc(Cl)cc3)C1C2 (stereo unspecified) 14.2%, O=S(=O)(NCC1CCCO1)c1cnc(Cl)c(Cl)c1 (stereo unspecified) -19.6%, O=C(Nc1ccccc1F)c1ccccc1-c1ccc(C(F)(F)F)cc1 16.7%, Nc1nc(SCC(=O)NN(c2ccccc2)c2ccccc2)n[nH]1 8.76%, COc1cc(C(=S)N2CCOCC2)cc(OC)c1OC(=O)c1cc([N+](=O)[O-])cc([N+](=O)[O-])c1 19.6%, O=C(CSc1ncnc2scc(-c3ccccc3)c12)NCc1ccc2c(c1)OCO2 40.3%, CCC(C)NC(=O)c1ccc(N2CCC3(CC2)OCCO3)c([N+](=O)[O-])c1 (stereo unspecified) 36.6%, CCn1nc(C(=O)OCC(=O)N2c3ccccc3CC2C)c2ccccc2c1=O (stereo unspecified) -8.81%, CS(=O)(=O)Nc1ccc(C(=O)N2CCCC2)cc1 3.33%, Cc1nn(Cc2ccc(F)cc2)c(C)c1NC(=O)c1noc2c1CCc1ccccc1-2 -5.67%, N#Cc1ccsc1NC(=O)CN1CCCCC1 8.2%, CC(C)n1c(SCC(=O)Nc2ccccc2N2CCCCC2)nc2c1c(=O)n(C)c(=O)n2C -24%, COc1ccc(/C=N/NC(=O)c2ccccc2)cc1OS(=O)(=O)c1ccccc1 45.9%, CCC1(CC)Cc2ccccc2-c2nc3ccccc3c(=O)n21 35.3%, CCCOC(=O)c1ccc(N2C(=O)c3ccccc3C2=O)cc1 -21.8%, CCc1ccc(NC(=O)CSc2nc3ccccc3c(=O)n2CCN2CCOCC2)cc1 -23.7%, COc1ccc(OCC(=O)N2CCOCC2)cc1 -29.5%, C/C(CCC(=O)OC[C@H]1O[C@H](C#Cc2ccccc2)C=C[C@@H]1Oc1ccc(C)cc1)=N\OC[C@@H](O)[C@H]1O[C@@H]2OC(C)(C)O[C@@H]2[C@H]1O 49%, O=C(COc1ncnc2c(Cl)cc(Cl)cc12)N1CCN(S(=O)(=O)c2ccccc2)CC1 25.7%, COc1ccc(C/C(C)=N/NC(=O)c2ccncc2)cc1 36.6%, COc1ccc(CNC(=O)CN(Cc2ccc(Cl)cc2)S(C)(=O)=O)cc1 48.3%, O=C(NCCN=C1NS(=O)(=O)c2ccccc21)c1ccc(S(=O)(=O)N2CCOCC2)cc1 -5.59%, COCCCNCCOCCOc1ccc(Cl)cc1Br 40.2%, COc1ccccc1C1SCCN1C(=O)c1ccc([N+](=O)[O-])cc1 (stereo unspecified) 15%, O=C1C2C3C=CC(C4CC34)C2C(=O)N1c1nccs1 (stereo unspecified) 23.7%, CCCn1c(C)cc(C(=O)COC(=O)c2c(C)nn(-c3ccccc3)c2C)c1C -22.8%, CC(NC(=S)Nc1ccc(S(N)(=O)=O)cc1)c1ccc2c(c1)OCO2 (stereo unspecified) -20.3%, CC1=C(C(=O)Nc2cc(C)ccn2)C(c2cnn(C)c2)C2=C(CC(c3ccccc3)CC2=O)N1 (stereo unspecified) 20.8%, CCCNC(=O)c1ccccc1NC(=O)CSCc1ccc(OC)cc1 -26.5%, CCCN(CCC)C(=S)Nc1cc(C(=O)OC)ccc1C(=O)OC 27.9%, CC(=O)c1sc(N/N=C\c2ccc(C)cc2)nc1C 25.4%, CC(=O)Nc1ccc(N2C(=O)C3C4CC(=O)C(c5ccccc54)C3C2=O)cc1 (stereo unspecified) 13.1%, COc1ccc(-n2c(C)cc(C(=O)COC(=O)c3cc(OC)c(OC)cc3NC(=O)c3cccs3)c2C)cc1 173%, Cc1ccc(N=C2NC(=O)c3cccc([N+](=O)[O-])c32)cc1 43.8%, CCc1ccc2c(c1)C(c1ccc([N+](=O)[O-])cc1)=NNC(c1ccccc1)=N2 34.2%, COC(=O)[C@@H]1CC[C@H](C)[C@@H](c2ccc(C)cc2)N1C(=O)c1ccc(/C=N/O[C@H](C)c2cn([C@@H]3COC[C@H]3O)nn2)cc1 39.9%, CC(=O)Nc1ccc(/C(C)=N/NC(=O)CN(c2ccccc2Br)S(C)(=O)=O)cc1 -2.45%, O=C(CSc1nc(-c2ccccc2)cs1)Nc1cccc([N+](=O)[O-])c1 126%, COc1ccc(Cl)cc1NC(=O)CNc1ccccc1F -22.5%, Cc1ccc(C(=O)c2c(NC(=O)c3ccccc3)sc(C)c2C)cc1 71.1%, C=CCOc1ccc(/C=N/NC(=O)C(C)Sc2ccccn2)cc1OCC (stereo unspecified) 17.5%, O=C1OC(c2ccc(Cl)cc2)=N/C1=C\c1cccnc1 41.2%, CC(NC(=O)Nc1ccccc1)c1ccccc1 (stereo unspecified) -11.3%, Cc1cc(NS(=O)(=O)c2ccc(NC(=S)NC(=O)c3ccc(F)cc3Cl)cc2)no1 -22%, CCOC(=O)C(C)Sc1nc2ccccc2c(=O)n1CC1CCCCC1 (stereo unspecified) 0.699%, COc1ccc([C@H]2[C@H](C(C)=O)N3N=Cc4ccccc4C3C23C(=O)OC(C)(C)OC3=O)cc1 (stereo partly specified) 11.5%, CN(C)c1ccc(/C=N/N(Cc2ccccc2)c2ccccc2)cc1 -6.4%, CCCCN=C1N/C(=C\c2ccco2)C(=O)N1c1ccccc1 -16.5%, O=C1NC(=Nc2ccc(Cl)cc2)SC1Cc1cccc(Cl)c1Cl (stereo unspecified) 66.6%, CCOC(=O)c1[nH]c2c(c1-c1ccccc1)C(=O)CC(c1ccc(Cl)cc1)C2 (stereo unspecified) 35.7%, CN(C)CCNC(=O)/C(=C/c1cccc([N+](=O)[O-])c1)NC(=O)c1ccccc1 -1.37%, C=CCn1c(SCC(=O)/C(C#N)=C(\C)N)nc2sc(C)c(C)c2c1=O -7.62%, CS(=O)(=O)N(CC(=O)N1CCN(Cc2ccc3c(c2)OCO3)CC1)c1ccc2c(c1)OCO2 -4.43%, Cc1ccc(-c2nc(CS(=O)CC(=O)N3CCN(c4ncccn4)CC3)c(C)o2)cc1 (stereo unspecified) 11.5%, Cc1nc(NCCN)c(C#N)c2c1COC(C)(C)C2 32.5%, COc1ccc(C2SCCN2S(=O)(=O)c2ccccc2)cc1OC (stereo unspecified) -9.05%, CC1(C)C(C=C(Cl)Cl)C1C(=O)N(Cc1ccc(Cl)cc1)C1CCS(=O)(=O)C1 (stereo unspecified) 32.1%, CCOC(=O)Cc1csc(SCC(=O)NC(C)C23CC4CC(CC(C4)C2)C3)n1 (stereo unspecified) 20%, Cc1ccc(C)c(S(=O)(=O)n2cnc3ccccc32)c1 -9%, CNC(=S)N/N=C/c1ccc(OCc2ccccc2)c(Br)c1 23.4%, NS(=O)(=O)c1ccc(NS(=O)(=O)/C=C/c2ccccc2)cc1 -5.65%, COc1ccc(/C=C/C(=O)NC(=S)NN2CCCCC2c2cccnc2)cc1 (stereo unspecified) -29.3%, COC(=O)c1ccc(CSc2nc3ccccc3c(=O)n2-c2cccc(OC)c2)o1 7.85%, CCOC(=O)N1CCN(CC(=O)c2c(C)[nH]c3ccccc23)CC1 -18.6%, COc1cc2c(cc1OC)C(Nc1ccc(S(N)(=O)=O)cc1)=NC(C)(C)C2 -18.6%, O=C(c1ccccc1-c1ccccc1)N1CCOCC1 -12%, CCOc1ccccc1NC(=O)Nc1cc(OC)ccc1OC 48.5%, O=S(=O)(c1ccc(F)cc1)N1CCN(C(=S)NCc2ccco2)CC1 8.43%, CCc1nccn1S(=O)(=O)c1cccc([N+](=O)[O-])c1 10%, CC1=C[C@H]2Cc3cc(C)cc(C)c3S(=O)(=O)[C@@H]2C=C1 28.1%, O=C(CCCOc1ccccc1)Nc1cccc(C(=O)O)c1 11.1%, CC(=O)Oc1cccc(N2C(=O)C3CC=C(Cl)CC3C2=O)c1 (stereo unspecified) -0.248%, O=C1CC(NNc2ccccc2)C(=O)N1c1cccc(Cl)c1 (stereo unspecified) 44.7%

Activity change (PNC), negative = inhibition, active:
COc1cccc(/C=N/Nc2ncc(C(F)(F)F)cc2Cl)c1O -85.6%, CCOC(=O)CNC(=O)/C=C/c1c(Cl)cccc1Cl -123%, COc1ccc(-c2cc(C(F)(F)F)n3nc(C(=O)N4CCOCC4)c(Cl)c3n2)cc1 -106%, COC(=O)c1ccc(CSc2ccccc2C)o1 -112%, CC(C)CC(CO)N1CCN(C(=O)c2ccc(Cl)cc2Cl)CCC1=O (stereo unspecified) -91.5%, Cc1ccc2c(c1)C1CN(C)CCC1N2C(=O)c1ccccc1NS(=O)(=O)c1ccc(F)cc1C (stereo unspecified) -99.6%, COCc1[nH]nc2c1C(C1C=CCCC1)C(C#N)=C(N)O2 (stereo unspecified) -107%, CC(C)n1c(NCc2c[nH]c3ccccc23)nc2ccccc21 -100%, O=C(N/N=C/c1ccc(O)cc1)/C(=C/c1ccc([N+](=O)[O-])cc1)NC(=O)c1ccccc1 -101%, CCOc1ccc(C(=O)Nc2cc(OC)ccc2OC)cc1 -127%, Cn1c(=O)n(C)c2cc(C(=O)Nc3ccc4c(c3)OCO4)ccc21 -87%, COc1ccc(C(CCNCc2ccccc2F)c2ccc(F)cc2)cc1 (stereo unspecified) -83.9%, Cc1cnc(NC(=O)CSc2nnc(-c3ccc(Cl)cc3Cl)n2N)s1 -100%, Cc1noc(NS(=O)(=O)c2ccc(NC(=O)C34CCC(CC3)C4)cc2)c1C -120%, O=C(OCC(O)C(O)COC(=O)c1ccccc1)c1ccccc1 (stereo unspecified) -83.5%, CCCCn1c(SCC(=O)N2CCC(C(=O)OCC)CC2)nc2cc(S(N)(=O)=O)ccc21 -100%, COc1ccccc1NC1=NC(c2ccc(Cl)cc2)N=C(N)N1 (stereo unspecified) -92.7%, N/C(=N\c1nc2ccccc2o1)NC(=O)C(Cc1ccccc1)N1C(=O)c2ccccc2C1=O (stereo unspecified) -100%

Source: PubChem BioAssay AID2417 (National Center for Advancing Translational Sciences (NCATS), 2010)
